Bioassay records from PubChem.
MIN6 prolif = inducers of beta-cell replication in MIN6 cells | MIN6 cells proliferation, ATPlite luminescence, 48 h; cells starved in 0.2% serum; 100% = growth in 10% serum | 330,000 tested, 0.29% active | proliferation, % at 10 µM | AID 2380;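 active = compounds whose signal lies at least 3.5 SD above the mean of all wells on their plate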
MOR-DOR ag-1 = OPRM1-OPRD1 heterodimerization agonism; P35372+P41143; cells, luminescence; activation, % at 9.3 µM; 340,000 tested, 0.3% active; AID 504326
HTR5A ag ctr = activates human HTR5A in OPRM1-OPRD1 agonist counter-screen; activation, % at 9.3 µM; 340,000 tested, 0.61% active; P47898; HTR5A agonist assay, luminescence, cell-based; in the data active = activation mostly above about 9.5%, no sharp cut-off; inactive = mostly below about 7.6%
Target sequence (P47898 whole entry, looked up): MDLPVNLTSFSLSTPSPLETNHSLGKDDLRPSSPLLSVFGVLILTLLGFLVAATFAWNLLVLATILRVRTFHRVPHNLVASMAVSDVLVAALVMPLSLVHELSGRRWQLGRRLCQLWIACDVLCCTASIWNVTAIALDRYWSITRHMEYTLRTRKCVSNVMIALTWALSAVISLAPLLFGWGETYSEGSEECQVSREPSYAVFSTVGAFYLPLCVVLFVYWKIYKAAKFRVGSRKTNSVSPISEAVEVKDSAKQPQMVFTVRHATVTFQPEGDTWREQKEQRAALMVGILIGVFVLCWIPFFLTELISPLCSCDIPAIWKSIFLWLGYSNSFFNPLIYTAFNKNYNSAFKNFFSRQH
pCIP destab = lowers stability of the mouse p/CIP coactivator protein; Q05BA5; F442A p/CIP-EGFP cells, EGFP fluorescence, 16 h; 290,000 tested, 0.01% active; decrease of EGFP signal, % at 10 µM; AID 1984;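 active = EGFP signal decrease of at least 30% at 10 µM or well 3 SD below plate mean, unless failing retest; inactive = the rest, including hits failing retest or dose response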
OPRM1-OPRD1 inv = mu-delta opioid heterodimer inverse agonism. 340,000 tested, 0.21% active. P35372+P41143. inhibition, % at 9.3 µM. cell-based MOR-DOR heterodimer luminescence; in the data active = inhibition above about 22%, passing the limit was not always enough
HTR5A inv ag = counter-screen for OPRM1-OPRD1 inverse agonists: human HTR5A inverse agonism. 340,000 tested, 0.083% active. HTR5A cell line, luminescence. inhibition, % at 9.3 µM. P47898. AID 504634; in the data active = inhibition mostly above about 23%, no sharp cut-off; inactive = mostly below about 18%
MOR-DOR ag-2 = opioid heterodimer agonism, HTR5A counter-screen. shares compounds with HTR5A ag ctr. U2OS counter-screen cells, complementation luminescence, 3 h. activation, % at 9.3 µM. 800 tested, 13% active
HTR5A ag confirm = confirmation of human HTR5A agonists; HTR5A agonist cell assay, luminescence; 800 tested, 17% active; shares compounds with HTR5A ag ctr; activation, % at 9.3 µM; in the data active = activation above about 17%
Numbers stand for hits; . = inactive; / = no result shown. Hits are enriched below; roughly 1.4% of the tested compounds scored in any of these assays. Rule as the data show it, unless noted: active = activation above about 18%; inactive = the rest.

SMILES	MIN6 prolif	MOR-DOR ag-1	HTR5A ag ctr	pCIP destab	OPRM1-OPRD1 inv	HTR5A inv ag	MOR-DOR ag-2	HTR5A ag confirm
Cc1cc(C)nc(SCC(=O)N/N=C\c2sccc2C)n1	.	.	22.1	.	.	.	.	22.0
O=C(CCNC(=O)c1ccc([N+](=O)[O-])cc1)Oc1ccc(F)c(F)c1	.	.	.	/	.	.	/	/
CCC(C)NS(=O)(=O)c1ccc(S(=O)(=O)N(CC(=O)Nc2ccccc2)Cc2ccco2)cc1 (stereo unspecified)	.	.	15	.	.	.	.	.
Cc1ccc(S(=O)(=O)CCc2ccccn2)cc1	.	.	.	.	.	.	/	/
Cc1ccc(Cl)cc1NC(=O)c1cc2ccccc2cc1O	.	.	22	.	.	.	.	.
O=C1C2ON(c3ccccc3)C(c3ccncc3)C2C(=O)N1c1ccc(N2CCOCC2)cc1 (stereo unspecified)	.	.	20	.	.	.	.	.
Cc1ccc(S(=O)(=O)N/N=C\C=C\c2ccccc2)cc1	.	.	38	.	.	.	.	.
C[C@@H](NC(=O)c1nc[nH]c1C(=O)NCC(=O)OCc1ccccc1)c1ccccc1	.	.	24	.	.	.	.	.
Cc1ccc(-c2nc(NC(=O)c3nn(C)cc3[N+](=O)[O-])sc2C)cc1C	.	.	17.5	.	.	.	23.5	.
Nc1ncnc2c(C3OC(CO)C(O)C3O)c[nH]c12 (stereo unspecified)	/	.	.	/	.	.	/	/
CC1(C)C(=O)Nc2ccccc2N1C(=O)COC(=O)CNS(=O)(=O)c1ccc(Br)cc1Cl	/	.	.	/	.	.	/	/
O=C(O)CCCNC(=O)Nc1ccccc1	.	.	.	.	.	.	/	/
c1ccc(-c2cc(-c3nnc4n3N=C(c3ccc5ccccc5c3)CS4)[nH]n2)cc1	.	.	15	.	.	.	.	.
O=S(=O)(NCc1ccccc1F)c1cccc(S(=O)(=O)N2CCOCC2)c1	.	.	.	.	.	.	/	/
COc1cc(C(N)=O)ccc1OCc1ccccc1	.	.	.	.	.	.	/	/
Cc1cc(C)c(S(=O)(=O)N2CCN(C(=O)CCn3nc(C)c(C)c3C)CC2)c(C)c1	.	.	16.4	.	.	.	.	.
NS(=O)(=O)c1ccc(NNC(=O)c2ccccc2)cc1	.	/	/	.	/	/	/	/
Cc1ccc(N=C2C(=O)Nc3ccc(Br)cc32)cc1	.	.	.	.	.	.	/	/
CC1(C)C(c2cccs2)=NC(c2ccccc2)N1O (stereo unspecified)	.	.	.	.	.	.	/	/
CC(C)(C)c1ccc(S(=O)(=O)CCc2ccccn2)cc1	.	.	24	.	.	.	.	.
CCn1nc(NC(=O)c2ccco2)c2cc3ccccc3nc21	.	.	.	.	.	.	/	/
CSc1nnc(-c2ccccc2Cl)n1N	.	.	.	.	.	.	/	/
CCc1nc2ccc(C(=O)N(C)CC(=O)Nc3ccc(F)c(F)c3F)cc2nc1CC	.	.	.	/	.	.	/	/
COc1ccc(C(=O)N2CCN(c3ccccc3Cl)CC2)cc1S(=O)(=O)NC1CC1	.	.	18	/	.	.	96	.
COc1ccc(-n2c(C)cc(C(=O)COC(=O)c3ccc(O)cc3O)c2C)cc1	.	.	15	/	.	.	.	.
O=C(CCC(=O)OCc1cccc([N+](=O)[O-])c1)Nc1ccccc1Cl	.	.	.	.	.	.	/	/
CC(C)(C)c1ccc(C(=O)NN=C2CCCC2)cc1	.	.	14.6	.	.	.	.	.
CC(NCCCOc1cccc2ccccc12)c1ccccc1 (stereo unspecified)	.	.	15	.	.	.	43	.
COc1ccc(C(=O)N2CCN(CCc3ccccc3)CC2)cc1[N+](=O)[O-]	.	.	19.2	.	.	.	.	.
Clc1ccc2c(N/N=C/c3cccc(Br)c3)ccnc2c1	/	.	.	.	.	.	/	/
